This is part of a sample that, as a whole, favours compounds with a hit. Of some 83,000 tested, about 20% had one in any assay.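 Assay: single dose, 48 h. Readout: percent growth (0 = no net growth; negative = cell death). Active: <10.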 Unmarked numbers belong to inactive results. The source made the active and inactive calls.

Here are results for 17 compounds from PubChem BioAssay (NCI).

What all share (assay): NCI-60 one-dose screen, 48 h (100 = growth as untreated, 0 = no growth, -100 = all killed)
One assay has as its system BT-549 breast. As to conditions: 10 µM unless noted.
A further assay concerns MDA-MB-435 melanoma. The following applies: 10 µM unless noted.
Another assay concerns SW-620 colon. As to conditions: 10 µM unless noted.
The next assay deals with MCF7 breast. The following applies: 10 µM.
Another assay deals with HCT-116 colon. The following applies: 10 µM unless noted.
Another assay deals with HCC-2998 colon. As to conditions: 10 µM unless noted.
The subject of another assay is KM12 colon. The following applies: 10 µM unless noted.

Regarding `CCn1c(-c2nonc2Nc2ccc(OC)cc2)nc2ccccc21`, the growth with BT-549 breast is 103%; in the assay with MDA-MB-435 melanoma it was 96.8%; with SW-620 colon, 104%; with MCF7 breast it was 110%; in the assay on HCT-116 colon, 97.4%; with HCC-2998 colon, 111%. Besides, the growth in the assay with KM12 colon is 106%.
Take `CCn1c(Cc2ccccc2Nc2c(Cl)cccc2Cl)nnc1SCC(=O)NN1C(=O)/C(=C/c2cccc(OC)c2OC)SC1=S`: the growth was 109% in the assay with BT-549 breast; 103% in the assay with MDA-MB-435 melanoma; 106% in the assay with SW-620 colon; 99.1% in the assay with MCF7 breast; 109% in the assay on HCT-116 colon; 115% in the assay with HCC-2998 colon. Further, the growth with KM12 colon was 102%.
With `CC(=O)Nc1nc2c(s1)CCc1c-2cn(S(=O)(=O)c2ccccc2)c1-c1ccccc1`, the growth was 97.7% in the assay with BT-549 breast; 59.7% in the assay with MDA-MB-435 melanoma; 79.5% with SW-620 colon; 54.2% with MCF7 breast; 57.9% with HCT-116 colon; 80.4% in the assay on HCC-2998 colon. For the same compound, the growth with KM12 colon is 54.9%.
Take `O=C(/C=C/c1ccc(Cl)cc1)c1ccc(Nc2nc(NCCO)nc(Nc3ccc(Cl)cc3)n2)cc1`: the growth is 68% in the assay on BT-549 breast; 62.2% in the assay with MDA-MB-435 melanoma; 62.6% in the assay on SW-620 colon; -31.3% (active) in the assay on MCF7 breast; -78.9% (active) in the assay with HCT-116 colon; 20.2% in the assay on HCC-2998 colon. The growth with KM12 colon is 18.7%.
For `c1ccc2cc3c(Nc4ccc(N5CCOCC5)cc4)ccnc3cc2c1`, the growth in the assay with BT-549 breast is 99.3%; in the assay with MDA-MB-435 melanoma it was 95.6%; with SW-620 colon, 101%; in the assay with MCF7 breast, 84%; in the assay on HCT-116 colon it was 90.2%; in the assay on HCC-2998 colon, 109%. Also, the growth in the assay on KM12 colon is 102%.
For `C=C[C@@H]1CCC/C=C/[C@@H]2C[C@H](O)C[C@H]2[C@H](O)/C=C/C(=O)O1`, the growth with BT-549 breast was 40.6%; in the assay with MDA-MB-435 melanoma, 12.9%; with SW-620 colon it was -15.9% (active); with MCF7 breast, -14.8% (active); in the assay on HCT-116 colon, -0.456% (active); with HCC-2998 colon, -23.3% (active). Besides, in the assay on KM12 colon, the growth was -36.3% (active).
Take `O=C(NC1C(O)OC(CO)C(O)C1O)NS(=O)(=O)c1ccc(Cl)cc1` (centres undefined): the growth in the assay with BT-549 breast is 108%; in the assay with MDA-MB-435 melanoma it was 100%; in the assay with SW-620 colon it was 100%; in the assay with MCF7 breast, 98.2%; with HCT-116 colon, 96.9%; in the assay on HCC-2998 colon it was 115%. Further, in the assay with KM12 colon, the growth was 104%.
Regarding `COc1ccc(CCN2CCC(CN(C)Cc3cnn(-c4ccccc4)c3)CC2)cc1`, the growth in the assay with BT-549 breast was 32.5%; in the assay on MDA-MB-435 melanoma, 38.1%; with SW-620 colon it was 26%; with MCF7 breast, 12.4%; with HCT-116 colon it was 21.5%; with HCC-2998 colon, 21.5%. Moreover, the growth in the assay with KM12 colon is 22.5%.
Regarding `O=C1NC(=O)C(=Cc2cn(Cc3cn(Cc4ccc(Cl)cc4Cl)nn3)c3ccccc23)C(=O)N1`, the growth with BT-549 breast is 91.7%; with MDA-MB-435 melanoma, 94.9%; with SW-620 colon it was 92.1%; in the assay with MCF7 breast it was 80%; with HCT-116 colon, 91.3%; in the assay on HCC-2998 colon it was 117%. In addition, in the assay on KM12 colon, the growth is 98.3%.
For `CN1C(=O)N(C)C2(c3ccccc3)n3c(s/c(=C\c4ccccc4)c3=O)=NNC12c1ccccc1` (centres undefined), the growth in the assay with BT-549 breast is 105%; with MDA-MB-435 melanoma, 98.1%; in the assay with SW-620 colon, 88.6%; in the assay with MCF7 breast, 85.6%; in the assay on HCT-116 colon, 88.3%; in the assay with HCC-2998 colon it was 110%. In addition, the growth in the assay with KM12 colon was 88.2%.
`N#C/C(=C1\SC(=O)CN1c1ccccc1)c1nc2ccccc2s1`: the growth in the assay with BT-549 breast is 103%; with MDA-MB-435 melanoma, 102%; in the assay on SW-620 colon it was 93.5%; in the assay with MCF7 breast, 73.8%; with HCT-116 colon, 89%; with HCC-2998 colon it was 97.3%. The growth in the assay with KM12 colon was 98.4%.
As for `CC1=CCC(OC(=O)C(C)(C)CCC(O)(C(=O)OC2(C(C)C)CCC3(C)OC3C2)C(C)C)(C(C)C)CC1` (centres undefined), the growth is -88.6% (active) in the assay on BT-549 breast; -98% (active) in the assay on MDA-MB-435 melanoma; -62.1% (active) in the assay on SW-620 colon; -61.1% (active) in the assay on MCF7 breast; -41.2% (active) in the assay with HCT-116 colon; -72.8% (active) in the assay with HCC-2998 colon. The growth in the assay with KM12 colon is -79% (active).
With `COC(=O)[C@@H]1CCCN1C(=O)[C@H]1CCCN1C(=O)[C@@H](Cc1c[nH]c2ccccc12)NC(=S)Nc1cc(C(F)(F)F)cc(C(F)(F)F)c1`, the growth with BT-549 breast is 78.9%; with MDA-MB-435 melanoma, 31.9%; in the assay on SW-620 colon, 63.1%; in the assay with MCF7 breast, 25.3%; with HCT-116 colon, 36.9%; in the assay with HCC-2998 colon it was 20.8%. The growth with KM12 colon was 40.1%.
With `CCOC(=O)c1sc(-c2ccc(OS(=O)(=O)c3ccc(Br)s3)c(C=O)c2)nc1C`, the growth in the assay with BT-549 breast was 9.16% (active); in the assay with MDA-MB-435 melanoma, -12.1% (active); in the assay on SW-620 colon it was 7.65% (active); with MCF7 breast it was 0.976% (active); with HCT-116 colon it was 2.52% (active); with HCC-2998 colon, 82.5%. Moreover, the growth in the assay on KM12 colon was 6.21% (active).
With `COc1ccc(/C=C2\NC(=O)NC2=O)cc1O`, the growth is 94.1% with BT-549 breast; 94.7% with MDA-MB-435 melanoma; 109% with SW-620 colon; 100% in the assay with MCF7 breast; 89.3% in the assay on HCT-116 colon; 107% in the assay on HCC-2998 colon. For the same compound, the growth with KM12 colon is 102%.
As to `O=C(Nc1ccccc1O)c1ccc(-c2ccc(Cl)cc2Cl)o1`, the growth is 91.7% with BT-549 breast; 96.9% in the assay on MDA-MB-435 melanoma; 101% in the assay on SW-620 colon; 87.5% in the assay on MCF7 breast; 68.7% in the assay with HCT-116 colon; 96.5% in the assay on HCC-2998 colon. The growth in the assay with KM12 colon is 78.8%.
For the compound `Cc1ccc(Cc2cnc(NC(=O)CN3C(=O)/C(=C\c4ccccc4)SC3=S)s2)cc1`, the growth in the assay on BT-549 breast was 117%; in the assay on MDA-MB-435 melanoma it was 107%; in the assay with SW-620 colon, 107%; with MCF7 breast, 95.8%; in the assay with HCT-116 colon, 103%; with HCC-2998 colon, 105%. Also, the growth with KM12 colon is 103%.
